The structures appear in SMILES notation. Records with an inconclusive call do not appear. Values without a mark were called inactive. Active and inactive are the calls of the source. Calls come from the whole dose curve; as a rule, active = well fitted curve in either direction with a large enough effect (not every such curve was filed as active); inconclusive = small, poorly fitted or top-dose-only effect, or another doubt; inactive = flat fitted curve, though single readings scatter.
% is set by controls: 0 for no effect and ±100 for the full control effect.

This assay in a line: Stat Signaling Pathway (AID 446). The settings on record: ME-180 (cervical carcinoma) SIE beta-lactamase reporter, IL-6 stimulated, 5 h; series mostly up to 17.2 µM; activity, negative = inhibition: at the top concentration. On the procedure: NCGC Assay Overview: The IL-6/STAT signaling pathway was assayed in ME-180 cervical carcinoma cells by a beta-lactamase reporter gene controlled by a STAT Inducible Element (SIE). This reporter is induced by IL-6 at 40 pM AC50 and inhibited by the pan JAK inhibitor, 2-(1,1-Dimethylethyl)-9-fluoro-3,6-dihydro-7H-benz[h]-imidaz[4,5-f]isoquinolin-7-one, at approximately 10 nM AC50. Plated cells were incubated overnight and on the following day, stimulated with 40 pM IL-6 for 5 hrs. The assay was screened at the AC50 of IL-6 activation to identify both inhibitors and activators of IL-6/STAT signaling.
NCGC Assay Protocol Summary: Cells were trypsinized, washed in assay medium (AM, OPTI MEM with 0.5% fetal bovine serum, 0.1 mM nonessential amino acids, 1 mM sodium pyruvate, 10mM HEPES pH 7.3, 100U/ml penicillin, and 100 ug/ml streptomycin) and suspended at 6 x 10e5/ml in AM. Approximately […] cells in 5 uL/well was dispensed into 1536 well plates and the cells were incubated overnight at 37 C. 23 nL of compound were delivered by a pin tool and 1 uL of IL-6 (40 pM final concentration in AM) was added. After centrifugation at 1000 rpm for less than a minute, plates were incubated at 37C for 5 hrs. One uL of detector mix (LiveBLAzerTM, Invitrogen) was added, the plates incubated at room temperature for 2.5 hrs, and fluorescence intensity at 460 and 530 nm emission was measured at 405 nm excitation by an Envision (Perkin Elmer) or Safire II (Tecan). Data were normalized by GeneData to the controls for AC90 stimulation (300 pM IL-6) and to AC90 inhibition (125 nM Jak inhibitor, 40 pM IL-6 in AM).
On to `CN1CCC(OC(c2ccccc2)c2ccccc2)CC1`, for which the “activity, negative = inhibition” value is -3.7%.
Still for that read-out and setting: in the case of `NS(=O)(=O)c1cc(C(=O)O)cc(N2CCCC2)c1Oc1ccccc1` it was 16.1%; in that of `CCc1cc(Cl)c(OC)c(C(=O)NC[C@@H]2CCCN2CC)c1O`, 3.77%.
`C[N+]12CCC(CC1)C(OC(=O)C(O)(c1ccccc1)c1ccccc1)C2` (stereo not given): the “activity, negative = inhibition” value is 6.71%.
For `CCCc1ncc(C[n+]2ccccc2C)c(N)n1`, the “activity, negative = inhibition” value is 8.44%.
Same read-out and setting: as for `O=c1[nH]c(=O)n([C@H]2C[C@H](O)[C@@H](CO)O2)cc1F`, the figure is 3.58%.
Turning to `CCCN(CCC)S(=O)(=O)c1ccc(C(=O)O)cc1`, the molecule was called inactive.
Same read-out and setting: as for `O=C1C(CCS(=O)c2ccccc2)C(=O)N(c2ccccc2)N1c1ccccc1` (stereo not given), the entry is “inactive”.
For the molecule `Cc1c(-c2ccccc2)oc2c(C(=O)OCCN3CCCCC3)cccc2c1=O`, the “activity, negative = inhibition” value was 11.3%.
For `CCCCCCCCNC(C)C(O)c1ccc(SC(C)C)cc1` (stereo not given), the “activity, negative = inhibition” value is -3.21%.
Still for that read-out and setting: in the case of `O=C(O)CCNC(=O)c1ccccc1` it was -4.21%; in that of `CC[C@H](c1ccc(O)cc1)[C@@H](CC)c1ccc(O)cc1`, -28.1%; in that of `CCCCN1C[C@H](O)[C@@H](O)[C@H](O)[C@H]1CO`, 4.24%.
Still for that read-out and setting: in the case of `COc1ccc(C(=O)c2ccccc2)c(O)c1` it was 4.97%.
The same measure, in the same setting: as for `CC(C)(C)NCC(O)COc1cccc2c1C[C@H](O)[C@H](O)C2` (stereo not given in full), the figure is 10.4%.
On to `CC(=O)OCC(=O)[C@H]1CC[C@H]2[C@@H]3CCC4=CC(=O)CC[C@]4(C)[C@H]3CC[C@]12C`, for which the “activity, negative = inhibition” value was 10.4%.
In the case of `CN(C)CCOC(=O)C(c1ccccc1)C1(O)CCCC1` (stereo not given), the “activity, negative = inhibition” value is 5.89%.
As for `CNCCc1ccccn1`, the “activity, negative = inhibition” value was 3.35%.
Take `CC(O)Cn1cnc2c1c(=O)n(C)c(=O)n2C` (stereo not given): the “activity, negative = inhibition” value is 0.371%.
`Nc1ccc(S(=O)(=O)Nc2cnc3ccccc3n2)cc1`: the molecule was classed as inactive.
Consider `CCOC(=O)c1ccc(N)cc1`, for which the “activity, negative = inhibition” value was -6.24%.
Still for that read-out and setting: as for `CC(=O)OC[C@H]1O[C@@H](n2ncc(=O)[nH]c2=O)[C@H](OC(C)=O)[C@@H]1OC(C)=O`, the figure is 5.46%; as for `c1ccc(CC2=NCCN2)cc1`, 5.21%; as for `CC(=O)O[C@]1(C(C)=O)CC[C@H]2[C@@H]3C=C(Cl)C4=CC(=O)CC[C@]4(C)[C@H]3CC[C@@]21C`, -5.71%.
For the molecule `CCOC(=O)Nc1ccc2c(c1)N(C(=O)CCN1CCOCC1)c1ccccc1S2`, the “activity, negative = inhibition” value was -24.4%.
The same measure, in the same setting: in the case of `COc1cc(N)c(Cl)cc1C(=O)NC1CCN(Cc2ccccc2)CC1` it was 6.69%.
Turning to `O=C(O)CCc1nc2ccccc2[nH]1`, the “activity, negative = inhibition” value is 2.64% [at 7.69 µM].
For `CC(C)(C)NC[C@H](O)COc1cccc2c1CCCC2=O`, the molecule was classed as inactive.
As to `CCN(CC)CCNC(=O)COc1ccc(OC)cc1`, the “activity, negative = inhibition” value is 2.34%.
The same measure, in the same setting: in the case of `CN1CCC[C@@H]1CCO[C@](C)(c1ccccc1)c1ccc(Cl)cc1` it was -12.2%.
Same read-out and setting: as for `CCCCNc1ccc(C(=O)OCCOCCOCCOCCOCCOCCOCCOCCOCCOC)cc1`, the figure is 6.06%; as for `NS(=O)(=O)Cc1noc2ccccc12`, -2.6% [at 38 µM]; as for `CCN(CC)CCNC(=O)c1cc(Br)c(N)cc1OC`, 4.35%.
Same read-out and setting: as for `CCOc1ccc(NC(C)=O)cc1`, the figure is 7.05%; as for `CN(C)CCC[C@@]1(c2ccc(F)cc2)OCc2cc(C#N)ccc21`, 1.3% [at 38 µM].
For `CCCCc1cc2ccccc2c(OCCN(C)C)n1`, the “activity, negative = inhibition” value is -3.04%.
The same measure, in the same setting: in the case of `COc1cc(C(=O)NCc2ccc(OCCN(C)C)cc2)cc(OC)c1OC` it was -9.15%.
On the same count and under the same terms, in the case of `N=C(N)N1CCc2ccccc2C1` it was 8.09%; in that of `NC(N)=NCc1cccc(I)c1`, 6.94% [at 38 µM].
As to `O=C(CCCN1CC=C(n2c(=O)[nH]c3ccccc32)CC1)c1ccc(F)cc1`, the molecule was classed as inactive.
